Source: PubChem (National Center for Advancing Translational Sciences (NCATS))
CHX counter = counter-screen for Shiga toxin inhibitors: cycloheximide protein synthesis inhibition. cell reporter, cycloheximide protein synthesis inhibition counterscreen. max response, %. hit rate 12% among 300,000. AID 2314; in the data active = max response mostly above about 13%, no sharp cut-off; inactive = mostly below about 14%; note: read at 38.3 µM for the half of the compounds with a filed dose
AMA1 RON2 block = AMA1-RON2 (P. falciparum) interaction inhibition. Potency, µM (doses to about 58.2 µM), actives largely listed as inhibitors. hit rate 0.2% among 360,000. AlphaScreen AMA1-biotinylated RON2 peptide binding; note: nearly all actives have a fitted effect of over 45% in size
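AMA1 (3D7) with his tag at 25 nM final met compounds first, then biotinylated RON2 peptide at 25 nM; detection used donor plus acceptor beads, 10 µg/mL apiece, read by AlphaScreen after 30 min at room temperature.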
Shiga inhibitor = Shiga toxin inhibition; inhibition, % at 38.7 µM; Vero cells, Shiga toxin protein synthesis inhibition reporter; AID 2315; hit rate 9.2% among 290,000; in the data active = inhibition mostly above about 28%, no sharp cut-off; inactive = mostly below about 43%
Pf growth 48h = P. falciparum growth inhibition at 48 hours (one generation); AID 504832; P. falciparum luciferase growth in erythrocytes, 48 h; hit rate 5.9% among 310,000; Potency, µM (titrated, usually from 28.7 µM), hits mostly inhibitors
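Firefly luciferase activity from engineered P. falciparum reports growth; inhibitors lower the luminescent signal. Cultures contained 2% hematocrit erythrocytes at 0.1% final parasitemia.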
HCV inhibitor = blocks hepatitis C virus | Huh7.5.1 HCVcc-Cre infection, luciferase reporter, 44 h | Potency, µM (titrated, usually from 41.8 µM), usual class: inhibitors | hit rate 3.4% among 340,000 | AID 651820
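Cells seeded at 1,000/well and cultured 4 h, then compounds added followed by HCVcc-Cre virus (~0.5 moi). After 44 h further culture, luciferase substrate was added, plates held 15 min at room temperature, and luminescence read for 15 sec.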
Pf growth 96h = P. falciparum growth inhibition at 96 hour, primary screen for plastid delayed-death inhibitors; P. falciparum luciferase reporter growth, 96 h; Potency, µM (titrated, usually from 28.7 µM), usual class: inhibitors; hit rate 6.9% among 320,000; AID 504834
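Delayed-death screen, second-generation endpoint: infected erythrocytes, 2% hematocrit, 0.05% parasitemia final; 96 hours at 37 C, 5% CO2; luciferase detection reagent; luminescence decrease equals reduced growth.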
Hits are given with their value; [ ] = another dose, or the depositor's remark. Shown are actives, neighbours in structure and some others; about 21% of the full set was active somewhere. Unless noted, calls come from the whole dose curve; as a rule, active = well fitted curve in the direction sought with a large enough effect; inconclusive = small, poorly fitted or top-dose-only effect, or another doubt; inactive = no such curve, though single readings can be large; an effect the other way counts as inactive or inconclusive.

`Cc1ccc2[nH]c(C)c(/C=N/Nc3nc4ccccc4s3)c2c1` gave CHX counter 51.3, AMA1 RON2 block inactive, Shiga inhibitor inactive, Pf growth 48h inactive, HCV inhibitor inconclusive and Pf growth 96h inconclusive.
Screening CCC(CC)CN1CCN=C1Nc1ccccc1 returned AMA1 RON2 block inactive, Pf growth 48h inconclusive, HCV inhibitor inactive and Pf growth 96h inactive.
`CCCCCC(=O)Nc1ccc(-c2csc(C)n2)cc1` gave CHX counter 46, AMA1 RON2 block inactive, Shiga inhibitor 77, Pf growth 48h inactive, HCV inhibitor inactive and Pf growth 96h inactive.
COc1ccc(NC(=O)N2CCC(c3ccccc3)C2)c(OC)c1 (configuration not stated) was read as CHX counter inactive, AMA1 RON2 block inactive, Shiga inhibitor inactive, HCV inhibitor inactive and Pf growth 96h inactive.
Screening CC(C)(C)OC(=O)N1CCC[C@H]1C(=O)N/N=C/c1cccc2nccnc12 returned CHX counter inactive, AMA1 RON2 block inactive, Shiga inhibitor inactive, Pf growth 48h 15µM, HCV inhibitor inactive and Pf growth 96h inconclusive.
Screening CCOC(C(=O)OCC(O)CN(CC)CC)(c1ccccc1)c1ccccc1 (configuration not stated) returned CHX counter inactive, AMA1 RON2 block inactive, Shiga inhibitor inactive, Pf growth 48h 10µM, HCV inhibitor inactive and Pf growth 96h inactive.
Screening COc1ccc(/C=C/c2cc(OC)cc(=O)o2)cc1 returned CHX counter 48.9 and Shiga inhibitor 86.0.
Screening CC(C)c1ccc(NC2CCCN(C(=O)CCN3Cc4ccccc4C3=O)C2)cc1 (configuration not stated) returned CHX counter inactive, AMA1 RON2 block inactive, Shiga inhibitor inactive, Pf growth 48h inactive, HCV inhibitor inactive and Pf growth 96h 1.85µM.
Screening Cc1nc(C(F)(F)F)ccc1C(=O)N1CCCCCC1(C)C(=O)NCC(C)C (configuration not stated) returned AMA1 RON2 block inactive.
`COc1ccc(/C=C/C(=O)c2ccc(O)cc2)cc1CN1CCOCC1` gave CHX counter inactive, AMA1 RON2 block inactive, Shiga inhibitor inactive, Pf growth 48h inconclusive, HCV inhibitor inactive and Pf growth 96h inactive.
COC(=O)CN(c1ccc(OC)c(OC)c1)S(C)(=O)=O was read as CHX counter inactive, AMA1 RON2 block inactive, Shiga inhibitor inactive, Pf growth 48h inactive, HCV inhibitor inactive and Pf growth 96h inconclusive.
COC(=O)c1ccc(CSc2nc3ccc(C)cc3[nH]2)o1 was read as CHX counter 27, AMA1 RON2 block inactive, Shiga inhibitor 37, HCV inhibitor inactive and Pf growth 96h inactive.
Screening COc1cc(C(=O)Nc2nc(OC)c(-c3ccccc3)c(OC)n2)cc(OC)c1OC returned CHX counter inactive, AMA1 RON2 block inactive, Shiga inhibitor inactive, Pf growth 48h inconclusive and HCV inhibitor inconclusive.
`O=C(COc1ccc(CO)cc1Cl)Nc1ccc(F)cc1` gave CHX counter 48, AMA1 RON2 block inactive, Shiga inhibitor 58, HCV inhibitor inactive and Pf growth 96h inactive.
`COc1ccc(N=NC2C(=O)N(c3ccccc3)N=C2C)cc1` (configuration not stated) gave CHX counter inactive, AMA1 RON2 block inactive, Shiga inhibitor inactive, Pf growth 48h inactive, HCV inhibitor inconclusive and Pf growth 96h 2.6µM.
`COc1ccccc1N1CCN(C(=O)C(=O)c2cccc([N+](=O)[O-])c2)CC1` gave AMA1 RON2 block inactive.
Screening CCc1nn(CC(=O)N2CCN(c3ccc(OC)cc3)CC2)c(=O)c2cc3occc3n12 returned CHX counter inactive, AMA1 RON2 block inactive, Shiga inhibitor inactive, Pf growth 48h inactive, HCV inhibitor inconclusive and Pf growth 96h inactive.
`CC1CC1C(=O)OCC(=O)Nc1ccc(S(=O)(=O)N2CCOCC2)cc1` (configuration not stated) gave AMA1 RON2 block inactive[11.6 µM] and HCV inhibitor inactive.
`COc1ccc(CNC(=O)CN2C(=O)CCSc3ccc(S(=O)(=O)N4CCCC4)cc32)cc1` gave CHX counter inactive, AMA1 RON2 block inactive, Shiga inhibitor inactive, Pf growth 48h inactive, HCV inhibitor inactive and Pf growth 96h inactive.
